Pf Dd2 inh = qHTS Primary assay for Inhibitors of Plasmodium falciparum Dd2 growth in vitro; hit rate 4.3% among 120,000; Potency, µM (series often up to 28.9 µM), without a hit: at the highest dose activity, negative = inhibition, hits mostly inhibitors; P. falciparum Dd2 growth, SYBR Green, 72 h; active = well fitted inhibition curve with a large enough effect;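 note: plate controls were DMSO vehicle for no effect and reference drug for full effect; nearly all actives have a fitted effect of over 65% in size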
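Readout: SYBR Green fluorescence, 485 nm excitation, 535 nm emission, after ~16 h lysis at 37C. Before that, Dd2-infected red cells (2.5% hematocrit) grew 72 h with compound, 29 uM top final concentration.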
Starred values were filed as active, the others as inactive; [ ] = another dose, or the depositor's remark. The sample as a whole holds a higher share of hits than the screen did. Potency is the fitted concentration of half-maximal effect.

What do the screens show for `O=C(C[C@@H]1C[C@H]2O[C@H](CNCc3ccccc3Cl)[C@@H](O)[C@H]2O1)N1CCC(F)(F)C1`?
Pf Dd2 inh: 33%[44.1 µM]

How did O=C(CSc1nc(=O)[nH]c2c1CCCC2)NCc1ccccc1 do in these assays?
Pf Dd2 inh: 25%

How did O=C(Cc1cccc(C(F)(F)F)c1)N1CCCc2ncc(C(=O)N3CCC[C@@H]3c3ccc(F)cc3)cc21 do in these assays?
Pf Dd2 inh: -4%

What do the screens show for `CN(C)C(=O)c1ccc(OC2CCN(C(=O)c3ccc(Br)cc3)CC2)nc1`?
Pf Dd2 inh: -28%

How did CCOC(=O)Cn1nc2n(c1=O)CCN(Cc1cccc(Cl)c1)C2=O do in these assays?
Pf Dd2 inh: 33%

How did C=CCN1C[C@@H]2CN(C(=O)C(C)(C)NC(C)=O)C[C@]2(C(=O)O)C1 do in these assays?
Pf Dd2 inh: -8%

What do the screens show for `Cc1nc(-c2c3n(c(=O)n(CC(=O)Nc4ccccc4F)c2=O)CCCC3)no1`?
Pf Dd2 inh: 10%

How did Cc1ccc(CN2C(=O)OC(c3cccc(NC(=O)c4cccs4)c3)C2C(=O)NC2CC2)cc1 (centres undefined) do in these assays?
Pf Dd2 inh: -18%

Results for COc1ccc(-c2nn(C)c3sc(C(=O)N4CCN(c5ccccc5F)CC4)cc23)cc1OC ?
Pf Dd2 inh: -11%

How did CCOc1ccccc1C1NC(=O)N(CC(=O)Nc2ccc(C)cc2)C2=C1C(=O)OC2 (centres undefined) do in these assays?
Pf Dd2 inh: -14%

Results for CCc1ccccc1NC(=O)Cn1c(SCc2ccc(F)cc2)nc2ccncc21 ?
Pf Dd2 inh: 11%

What do the screens show for `O=C1NCCC[C@@H]1NC(=O)[C@H]1CN(C(=O)NC2CCCCC2)CCN1C(=O)c1cncnc1`?
Pf Dd2 inh: 12%

How did O=C(Nc1ccc2c(c1)OCCO2)N1c2ccccc2CC1c1nc(C2CC2)no1 (centres undefined) do in these assays?
Pf Dd2 inh: inactive[5.79 µM]

Results for CCCn1c(COc2cccc(C)c2)nc2ccccc21 ?
Pf Dd2 inh: -26%

Results for O=C(c1ccc(Cl)cc1Cl)N1CCN(c2cc(-c3cccs3)[nH]n2)CC1 ?
Pf Dd2 inh: -4%

How did Cc1cccc(CN2C(=O)c3ccccc3Sc3ccc(C(=O)N4CCCC4)cc32)c1 do in these assays?
Pf Dd2 inh: 14µM*

Results for CCc1noc(-c2cccn3c(CNC(=O)COc4ccc(F)cc4)nnc23)n1 ?
Pf Dd2 inh: 0.71µM*

How did O=C1CC2(CCN(CC3CCCCC3)CC2)Oc2cc(Cl)ccc21 do in these assays?
Pf Dd2 inh: 1.4µM*

Results for Cc1nnc(NC(=O)CSc2nnc3c(n2)[nH]c2ccccc23)s1 ?
Pf Dd2 inh: -9%

How did N#Cc1cccc(CN2Cc3[nH]cnc3C[C@H]2c2nc(-c3cccc([N+](=O)[O-])c3)no2)c1 do in these assays?
Pf Dd2 inh: 13µM*

What do the screens show for `CCN(CC)Cc1cnc2c(C(=O)NCCc3ncc[nH]3)cnn2c1`?
Pf Dd2 inh: 6%

What do the screens show for `COCC1CN(C2CCC2)CC12CCN(C(=O)c1cncn1C)CC2` (centres undefined)?
Pf Dd2 inh: 23%

What do the screens show for `CCOC(=O)c1c(C)[nH]c(C)c1S(=O)(=O)N(C)CC(=O)Nc1cccc(Cl)c1C`?
Pf Dd2 inh: -7%

What do the screens show for `CCC(C(=O)NC1CCCCC1)n1c(SCc2cccc(C)c2)nc2ccncc21` (centres undefined)?
Pf Dd2 inh: -30%

How did O=[S+]1([O-])NCC2(CCN(Cc3ccc(C(F)(F)F)cc3)C2)Nc2ccccc21 (centres undefined) do in these assays?
Pf Dd2 inh: inactive

What do the screens show for `O=C(C1CCc2nnc(-c3ccc(Cl)cc3Cl)n21)N1CCOCC1` (centres undefined)?
Pf Dd2 inh: 49%

Results for COCCOC1CCOC2(CCN(C(=O)c3ccccn3)CC2)C1 (centres undefined) ?
Pf Dd2 inh: 13%

Results for CCNC(=O)C1(c2ccc(NC(=O)C(C)C)cc2)CCCCC1 ?
Pf Dd2 inh: -13%

Results for O=C(NCC1CCOCC1)C1c2ccccc2C(=O)N(Cc2ccccc2)C12CCCC2 (centres undefined) ?
Pf Dd2 inh: -23%

How did CCN1CCC2(Cc3ccccc3CN(C(=O)C3CCCC3)C2)C1 (centres undefined) do in these assays?
Pf Dd2 inh: 8.9µM*

How did Cn1ccnc1-c1ccc(N2CCCC(CO)(Cc3cccc(Cl)c3)C2)nn1 (centres undefined) do in these assays?
Pf Dd2 inh: 5µM*

What do the screens show for `O=C1N[C@H](CCC(=O)N2CCCC2)C(=O)Nc2ccccc21`?
Pf Dd2 inh: 11%

Results for O=C(NCCCc1nc2ccccc2n1Cc1ccccc1)C1CCCCC1 ?
Pf Dd2 inh: -6%

How did COc1ccccc1Nc1nn2c(=O)c3ccc(C(=O)Nc4ccc(F)cc4)cc3nc2s1 do in these assays?
Pf Dd2 inh: 31%

Screening results deposited in PubChem by National Center for Advancing Translational Sciences (NCATS).
